About 83,000 compounds went through this panel and 20% of them were active in at least one assay; those are over-represented in the sample as a whole.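 Step 1: grow cells in 96-well plates. Step 2: add test compound at a single concentration. Step 3: incubate 48 h. Step 4: record percent growth.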 Unmarked numbers belong to inactive results. The source made the active and inactive calls. The calls were made as follows: active = growth percent below 10; inactive = the rest.

Among the test systems are T-47D breast; BT-549 breast; MDA-MB-435 melanoma; SW-620 colon; MCF7 breast; HCT-116 colon; HCC-2998 colon; KM12 colon.
What all share (experiment): NCI-60 one-dose screen, 48 h (100 = growth as untreated, 0 = no growth, -100 = all killed)
Common to all, as to settings: 10 µM unless noted

In the case of `O=S(=O)(NCCNc1cc(-c2c(-c3cccc(O)c3)nc3sccn23)ccn1)c1ccc(Br)cc1`, the growth with T-47D breast was 23.8%; in the assay on BT-549 breast, 55.2%; in the assay on MDA-MB-435 melanoma, 26.1%; in the assay on SW-620 colon, 76.8%; with MCF7 breast it was 37.4%; in the assay with HCT-116 colon, 47.9%. The growth is 95.3% with HCC-2998 colon and 51.3% in the assay on KM12 colon.

On to `COc1cc(C2CC(=O)Nc3n[nH]c(-c4ccccc4)c32)cc(OC)c1OC` (stereo not drawn), for which the growth is 67.3% in the assay on T-47D breast; 52.4% in the assay on BT-549 breast; -2.19% (active) with MDA-MB-435 melanoma; 44.5% with SW-620 colon; 47.1% in the assay with MCF7 breast; 45.1% in the assay on HCT-116 colon. Besides, the growth with HCC-2998 colon was 68%; in the assay on KM12 colon, 51.5%.

Regarding `CCCCCCCC/C=C/CCCCCCCC1=NCC[N+]1(CCO)CCO`, the growth with T-47D breast is 90.5%; in the assay on BT-549 breast, 98.7%; with MDA-MB-435 melanoma, 65.1%; in the assay with SW-620 colon, 71.4%; with MCF7 breast it was 66.5%; in the assay on HCT-116 colon it was 59.8%. In addition, the growth was 72% with HCC-2998 colon and 40.4% with KM12 colon.

Consider `Nc1ccc(CCCCc2ccccc2)c(Cl)c1`, for which the growth was 89.9% in the assay on T-47D breast; 91.9% in the assay with BT-549 breast; 99.1% in the assay with MDA-MB-435 melanoma; 92.3% with SW-620 colon; 98.6% with MCF7 breast; 92.6% in the assay on HCT-116 colon. Besides, the growth is 113% in the assay on HCC-2998 colon and 101% in the assay on KM12 colon.

Turning to `COc1cc(C2C=C(c3cccc(NC(C)=O)c3)Nc3ncnn32)cc(OC)c1OC` (stereo not drawn), the growth is 64.7% in the assay with T-47D breast; -0.0208% (active) in the assay on BT-549 breast; -47.7% (active) in the assay with MDA-MB-435 melanoma; 27.6% in the assay with SW-620 colon; 18.3% with MCF7 breast; 20.3% with HCT-116 colon. Also, the growth is 24% with HCC-2998 colon and 15.2% in the assay with KM12 colon.

Take `Cc1cc(-c2ccccc2)cc(SC#N)[n+]1[O-]`: the growth was 46.2% in the assay with T-47D breast; 52.2% with BT-549 breast; 47.5% with MDA-MB-435 melanoma; 38.1% in the assay with SW-620 colon; 23% with MCF7 breast; 36% in the assay with HCT-116 colon. For the same compound, the growth with HCC-2998 colon was 62%; in the assay on KM12 colon, 37.7%.

Take `O=C1c2ccccc2C2(c3ccc(O)cc3)c3ccccc3Oc3cccc1c32` (stereo not drawn): the growth with T-47D breast is 21.8%; in the assay with BT-549 breast, 55.1%; in the assay on MDA-MB-435 melanoma, -3.86% (active); in the assay on SW-620 colon, 22.7%; in the assay with MCF7 breast it was 23.1%; in the assay on HCT-116 colon it was 14.1%. Further, the growth is 34.6% with HCC-2998 colon and 15% with KM12 colon.

For `N=C(N)c1ccc(-c2ccc(-c3ccc(Cl)cc3Cl)o2)nc1`, the growth in the assay with T-47D breast was 59.2%; with BT-549 breast, 94.7%; in the assay on MDA-MB-435 melanoma, -92.1% (active); with SW-620 colon it was -68.7% (active); in the assay on MCF7 breast, -54.6% (active); in the assay with HCT-116 colon, -75.5% (active). In addition, the growth is -34.3% (active) in the assay with HCC-2998 colon and -35.5% (active) with KM12 colon.

With `O=C1CSC(c2ccccc2Cl)N1c1nnc(Cn2cnnc2)o1` (stereo not drawn), the growth was 33.3% in the assay on T-47D breast; 60.6% in the assay on BT-549 breast; -45.1% (active) in the assay with MDA-MB-435 melanoma; 39.4% in the assay on SW-620 colon; -8.09% (active) in the assay with MCF7 breast; 13.3% in the assay with HCT-116 colon. Moreover, the figures for the growth in the assay on HCC-2998 colon and with KM12 colon were 35.8% and 50.9%, respectively.

For the compound `Clc1ccc(-c2nnc(-c3ccco3)o2)cc1`, the growth is 99.2% in the assay with T-47D breast; 101% with BT-549 breast; 89.7% in the assay with MDA-MB-435 melanoma; 99.5% in the assay on SW-620 colon; 95.2% in the assay with MCF7 breast; 87.3% with HCT-116 colon. Besides, the growth is 94.4% in the assay on HCC-2998 colon and 106% in the assay on KM12 colon.

As to `CCn1c(Sc2nnc(NC(C)=O)s2)nc2c1c(=O)n(C)c(=O)n2C`, the growth is 93% in the assay with T-47D breast; 92.8% in the assay on BT-549 breast; 98.1% in the assay with MDA-MB-435 melanoma; 96.1% with SW-620 colon; 94.8% in the assay with MCF7 breast; 97% in the assay with HCT-116 colon. Further, the growth with HCC-2998 colon is 92%; in the assay on KM12 colon it was 106%.

As to `Cl.Fc1c[c-]c(-c2ccccn2)c(F)c1.[Pt].c1ccc(P(c2ccccc2)C([PH+](c2ccccc2)c2ccccc2)[PH+](c2ccccc2)c2ccccc2)cc1`, the growth in the assay on T-47D breast was 27.7%; in the assay with BT-549 breast, 26.6%; in the assay on MDA-MB-435 melanoma, 12.9%; in the assay on SW-620 colon, 14.7%; in the assay with MCF7 breast, 4.74% (active); with HCT-116 colon, 8.7% (active). Also, the growth in the assay on HCC-2998 colon was 24.6%; with KM12 colon, 11.4%.

Regarding `CC(=O)NCC(=O)Nc1ccc(-c2nnc3ccccn23)nc1.CC(=O)NCC(=O)Nc1ccc(-c2nnc3ccccn23)nc1.[Pt+2]`, the growth in the assay on T-47D breast was 105%; in the assay on BT-549 breast, 114%; with MDA-MB-435 melanoma it was 114%; in the assay with SW-620 colon, 105%; with MCF7 breast it was 110%; with HCT-116 colon, 95.4%. Besides, the growth in the assay on HCC-2998 colon is 106%; in the assay on KM12 colon it was 109%.

On to `COC(=O)Nc1nc2ccc(C(=O)C3CC3)cc2[nH]1`, for which the growth is 57.1% in the assay on T-47D breast; 74.9% in the assay with BT-549 breast; -63.7% (active) with MDA-MB-435 melanoma; 20.6% in the assay with SW-620 colon; 4.01% (active) in the assay with MCF7 breast; 9.29% (active) with HCT-116 colon. For the same compound, the growth with HCC-2998 colon is -12.7% (active); in the assay with KM12 colon, -0.0812% (active).

For `Cc1[nH]c(-c2nc3ccccc3[nH]2)c(C)c1C(=O)NNc1ccc(Cl)cc1`, the growth in the assay on T-47D breast was 85.1%; in the assay with BT-549 breast it was 105%; with MDA-MB-435 melanoma, 97.8%; in the assay with SW-620 colon, 99.6%; in the assay on MCF7 breast, 87.6%; in the assay on HCT-116 colon, 94%. Also, the results for the growth in the assay with HCC-2998 colon and with KM12 colon were 108% and 95.5%, respectively.

Take `COc1ccc(/C=C2\COc3ccc(O)c(O)c3C2=O)c(OC)c1`: the growth was 48% in the assay on T-47D breast; 57.8% in the assay on BT-549 breast; 21% in the assay with MDA-MB-435 melanoma; 64% with SW-620 colon; 31.2% in the assay on MCF7 breast; 59.4% in the assay on HCT-116 colon. The growth in the assay with HCC-2998 colon is 104%; in the assay with KM12 colon, 45%.

The values above are taken from PubChem BioAssay (NCI).
